# From PubChem BioAssay AID488841 (Sanford-Burnham Center for Chemical Genomics, 2010)
# The campaign covered roughly 1,400 compounds. About 380 (27%) were called active. The list shows a part of the results. Values without a mark were called inactive.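 How the source made its calls: active means mean inhibition above 50% across duplicate retests at 10 µM; inactive means the rest.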
# Test: yeast NALP1 reporter signal suppression – S. cerevisiae, luminescence, single concentration, NALP1 inhibitor project, confirmation (AID 488841);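 further: plate controls were DMSO in galactose medium for no effect and cells in plain SD medium for full effect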
# Settings: S. cerevisiae NALP1/ASC/Caspase-1 reporter, beta-gal luminescence; at 10 µM; active compounds read high
row,SMILES,inhibition
1,CN(C)CCCN(C(=O)CCS(=O)(=O)c1ccccc1)c1nc2cc3c(cc2s1)OCO3,61.2% (active)
2,O=c1c2c(C(F)(F)F)cc(C(F)(F)F)nc2[nH]n1-c1ccccc1,37.9%
3,CC1CCCC/C1=N\Nc1ccc(S(N)(=O)=O)cc1[N+](=O)[O-] (stereo not drawn),30.3%
4,CC(=O)c1c(C)oc2c1C(=O)c1ccccc1C2=O,35.8%
5,N/C(Cc1ccc([N+](=O)[O-])cc1)=N\OC(=O)c1ccccc1Br,55.1% (active)
6,O=S(=O)(Nc1cccnc1)c1cccs1,26.2%
7,CCN(c1cccc(C)c1)S(=O)(=O)c1cccc(C(=O)O)c1,26.2%
8,O=C(O)Cn1nc(-c2ccccc2)oc1=O,27.4%
9,O=C(OC1CCOC1=O)c1cc(-c2ccc(Br)cc2)nc2ccccc12 (stereo not drawn),21%
10,OC(CNCCc1ccc(C(F)(F)F)cc1)COc1cccc2ccccc12 (stereo not drawn),65.5% (active)
11,Cc1nc(C)c(/C(O)=C/c2nc3ccccc3oc2=O)s1,44.5%
12,CSc1cc(N2CCOCC2)nc(-c2ccccc2Cl)n1,72% (active)
13,CC(=O)N(C1=C(Cl)C(=O)c2ccccc2C1=O)C1CCCCC1,58% (active)
14,Cc1ccsc1/C=N/NC(=O)c1ccco1,38.9%
15,COc1cccc(N2CCN(C3CCCC(C)C3)CC2)c1 (stereo not drawn),25.3%
16,CS/C(=N\S(=O)(=O)c1cccs1)Nc1ccc(Br)cc1F,52% (active)
17,O=C(Nc1ccc(C#Cc2ccccc2)cc1)C1CC1,56.5% (active)
18,Cc1ccc(C)c(NC(=O)c2ccc(OC(=O)c3ccco3)cc2)c1,36.8%
19,N#Cc1ccc(NC(=O)Nc2ccc(Cl)cc2)cc1,67% (active)
20,O=C1CC(Sc2nnnn2-c2ccccc2)C(=O)N1c1cccc(Cl)c1 (stereo not drawn),59.5% (active)
21,CN1C/C(=C/c2ccncc2)C(=O)/C(=C/c2ccncc2)C1,13.2%
22,N#CC1(C#N)CC(C=O)=C(N)C1(C#N)CC(=O)C12CC3CC(CC(C3)C1)C2 (stereo not drawn),36.1%
23,Cc1cc(Nc2ccccc2)nn1C(=O)c1ccccc1,44.5%
24,CCOC(=O)c1nnc(-c2ccc(C)cc2)nc1Sc1ccc(Cl)cc1,10.3%
25,COCCCNCCOc1cc(C(C)C)ccc1C,30.8%
26,Cn1nnc(NC(=O)/C=C/c2ccco2)n1,35%

row,SMILES,inhibition
1,c1ccc(-c2c(-c3ccccc3)n(Cc3ccco3)c3ncnc(NCCCn4ccnc4)c23)cc1,38%
2,S=C1SCN(Cc2cccnc2)CN1Cc1cccnc1,76% (active)
3,CC1CCN(c2nc(CN3CCCCC3)nc3scc(-c4ccccc4)c23)CC1,65.5% (active)
4,COc1ccc(N(C)C2=NS(=O)(=O)c3ccccc32)cc1,27.9%
5,Cc1cc(C)cc(OCc2nnc(SCC(=O)OC(C)C)o2)c1,47%
6,Cc1cccc(NC(=O)c2ccc(C3SCC(=O)N3CCc3ccccc3)cc2)c1C (stereo not drawn),48.8%
7,Cc1ccc(Nc2nnc(SCC(=O)Nc3ccc(S(=O)(=O)N4CCOCC4)cc3)s2)cc1,18.2%
8,COC(=O)c1ccc(Cn2cnc3c(cnn3-c3ccc(Cl)cc3)c2=O)o1,34.6%
9,Cc1cc2ncn(/N=C/c3ccc([N+](=O)[O-])s3)c2cc1C,65.3% (active)
10,O=S(=O)(/C=C/c1ccccc1)NC1CCCCCCC1,61.6% (active)
11,Oc1c(Br)cc(Br)cc1C=Nc1cccnc1,36.4%
12,Cc1nn(-c2ccccc2)c(Cl)c1/C=C(\C#N)C(=O)NC(C)C,55.2% (active)
13,CCc1ccc(NCc2nc(-c3ccccc3)no2)cc1,46.7%
14,O=C(CN1C(=O)C2C3C=CC(C3)C2C1=O)NCCc1ccccc1 (stereo not drawn),24.9%
15,COc1cc(/C=N/n2cnnc2)ccc1OCc1ccc(C)cc1,50.9% (active)
16,O=[N+]([O-])/C(C(=C(Cl)Cl)N1CCN(Cc2ccccc2)CC1)=C1\NCCN1Cc1ccc(Cl)nc1,35.4%
17,COc1cccc(OCc2ccc(C(=O)NCC3CCCO3)cc2)c1 (stereo not drawn),36.2%
18,Clc1ccc(SCCCCN2CCOCC2)cc1,33%
19,CC(=O)c1ccc(S(=O)(=O)N2CCCC2)cc1,23.6%
20,CCC(=O)N(Cc1cc2c(C)ccc(C)c2[nH]c1=O)C1CCCCC1,27.1%
21,C#C[C@]1(O)CC[C@H]2[C@@H]3CCc4cc(O)ccc4[C@H]3CC[C@@]21C,65.4% (active)
22,Cc1ccccc1N=C/C=C1\N(C)c2ccccc2C1(C)C,31.9%
23,O=C(Nc1cccc(-c2nc3ncccc3o2)c1)c1cc2ccccc2o1,46.4%
24,Cc1cccc(/C=N/n2c(-c3cc(-c4ccccc4)n[nH]3)n[nH]c2=S)c1,27.3%
25,N#CC(C#N)=c1ccc2c(c1)N1C3=C(CCCC3)CC3CCCCC31N=2 (stereo not drawn),7.95%
26,Cc1cc(C)cc(NS(=O)(=O)c2ccc(NC(=O)C3CCCCC3C(=O)O)cc2)c1 (stereo not drawn),35.4%

row,SMILES,inhibition
1,Cc1ccc(-c2cc(NC(=O)CSc3n[nH]c(N)n3)n(-c3ccccc3)n2)cc1,24.2%
2,Cc1ccc(CC(=O)Nc2ccccc2-c2ccccc2)cc1C,35.9%
3,O=C(Cc1coc2cc3c(cc12)CCC3)NCC1(N2CCCCC2)CCCCC1,22.9%
4,COC(=O)c1c(N)c(C#N)c2n1CCCCC2,21%
5,C#CCN(C)CCCOc1ccc(Cl)cc1Cl,55.1% (active)
6,CN1CCN(S(=O)(=O)c2ccc(NC(=S)NC(=O)C(C)(C)C)cc2)CC1,26.6%
7,O=C(/C=N/O)Nc1cccnc1,19.7%
8,CC(C)(C)C(=O)NC1CCN(S(=O)(=O)c2ccc(C(F)(F)F)cc2)CC1,18.1%
9,O=C(CN1CCOCC1)Nc1ccccc1Sc1ccc(Cl)cc1,32.2%
10,CCCCCCCCCCCCCCCC[n+]1cccc2ccccc21,95% (active)
11,O=C1c2ccccc2C(=O)c2c1ncn2-c1ccccc1,24.1%
12,O=C(O)C1(c2ccccc2)CCN(S(=O)(=O)c2ccc(Br)cc2)CC1,32.4%
13,COc1cc(Br)cc(C=Nc2cccc(C(F)(F)F)c2)c1O,11.4%
14,c1ccc(-c2cccc(-c3ccccn3)n2)nc1,86.2% (active)
15,N#CC1=C(N)Oc2n[nH]c(-c3cccs3)c2C1C1CCCCC1 (stereo not drawn),35.7%
16,C#CCOc1c(Br)cc(/C=N/O)cc1OCC,-19.1%
17,Cc1ccc(Nc2cc(C)nc(NCc3ccccc3)n2)cc1,58.3% (active)
18,CN1c2ccccc2Sc2cc(N)ccc21,94% (active)
19,Cc1cccc(C(=O)NNC(=O)CN2C(=O)c3ccccc3C2=O)c1,24.9%
20,COc1ccccc1C(C[N+](=O)[O-])c1c(N)n(C)c(=O)n(C)c1=O (stereo not drawn),93.7% (active)
21,O=C(c1ccc(S(=O)(=O)c2ccccc2)cc1)N1CCCCCC1,32.5%
22,Cc1cc2ccccc2n1CCNCc1c(C(=O)N2CCOCC2)nc2ccccn12,28.2%
23,Cc1ccc2cc(CN(Cc3ccco3)C(=O)NC3CCCCC3)c(=O)[nH]c2c1C,18.7%
24,COc1cccc(N2C(=O)C(O)=C(C(C)=O)C2c2ccc(OC)c(OC)c2)c1 (stereo not drawn),33.1%
25,COc1ccc(CNC(=O)CCNS(=O)(=O)c2ccc(C)cc2)cc1,19.6%
26,Cc1ccc(CN2CCN(/N=C/c3cccs3)CC2)cc1,34.5%

row,SMILES,inhibition
1,CCOC(=O)c1ccc(NC(=O)CC2Sc3ncnn3C2=O)cc1 (stereo not drawn),70.7% (active)
2,Cc1cc(SC#N)cc(C)c1NC(=O)CCl,21.6%
3,O=C(/C=C/c1cccs1)c1cc(Br)ccc1OC(=O)N1CCOCC1,28.1%
4,O=C1CC(c2cccc(Cl)c2)CC(O)=C1C=Nc1cccc(Cl)c1 (stereo not drawn),36.5%
5,COc1ccc(Nc2ncccc2C(=O)NCc2ccccc2)cc1,46.5%
6,CN(C)C(C)(C)C#CCC(c1ccccc1)c1ccccc1,61.6% (active)
7,Cc1oc(C(=O)O)cc1COc1ccc2c3c(c(=O)oc2c1)CCC3,14.6%
8,O=[N+]([O-])c1cc2oc3c(c2c(C=NCc2ccccc2)c1O)CCCC3,34.6%
9,CC1CCc2nc3sc4c(c3c(N)c2C1)CCCC4 (stereo not drawn),56.2% (active)
10,CC(C)c1ccc(CN2CCN(C(=O)CCl)CC2)cc1,39.5%
11,CCOC(=O)C1=Nc2ccccc2C1=[N+]=[N-],37.8%
12,Cc1onc(-c2ccccc2Cl)c1C(=O)N1C=CC(C(F)(F)F)=NCC1,65.7% (active)
13,Cc1ccc(NCC(=O)Nc2c(C)n(C)n(-c3ccccc3)c2=O)cc1S(=O)(=O)N(C)C,15.9%
14,COc1ccc(OC)c(S(=O)(=O)Nc2ccc(O)c3ccccc23)c1,32.9%
15,Oc1c(Cl)cc(Cl)c2c1NCCC2,41.9%
16,COC(=O)c1ccccc1SC1CC(=O)N(c2cccc(C)c2)C1=O (stereo not drawn),34%
17,Cc1ccc(C(=O)/C=C/c2ccc3c(c2)OCO3)o1,23.9%
18,Cc1cccc(C)c1NC(=O)C(Cl)C(=O)c1ccccc1 (stereo not drawn),12.7%
19,Nc1ccc2c(c1)C/C(=C/c1ccco1)C2=O,18.6%
20,c1ccc2[nH]c3cc4ncnc4cc3nc2c1,52.8% (active)
21,CCOc1cc(-c2c(C)c(C)nc(N)c2C#N)ccc1O,30.4%
22,O=C(Cc1ccc(-n2c(=O)[nH]c3ccccc3c2=O)cc1)N1CCN(c2ccccc2)CC1,18.6%
23,CN(Cc1ccccc1)c1ncnc2c1cnn2-c1ccccc1,49.5%
24,CCOC(=O)COc1ccc2ccccc2c1/C=C/[N+](=O)[O-],99.7% (active)
25,Clc1ccc(OCCOCCN2CCc3ccccc3C2)c(Cl)c1,52.3% (active)
